From paper PMC12136788 come the findings set out here.

The chains are these.
B1: chr2:166409664:166409935:-|three_prime_utr|ENSG00000136546|control|control|control (ssRNA)
RNA: GGGAGUUCUACAGUCCGACGAUCUGUGGUAACAAGCCAAGCUUUUAAUGUCAUUGUUAUGGUUCUUAUAUGUUUCCAAGCAAUAGCCAUGAUGAUAGACACUGAUGUUCAGAGUCUACAAAUGUCCAUUGCUCUCUACUGGAUCAACAGAGGAUUGAGCAUCA
B2: ENSG00000070961:be:win_5601|3pUTR|ENSG00000070961|bound_else_gene|NA|bound_elsewhere_windowed (ssRNA)
RNA: GGGAGUUCUACAGUCCGACGAUCGAGGUAGCAUGAUAUGCUGGAAAGCAUAUUAGACUAGGAGUCAAGACCUGGUUUCUAGUCUUGGUUUUGCCAUUAAUGUGCUGCAUGAUCUUGGGAAAAUCAUUUACCCUAAAUAAGGGUCAACAGAGGAUUGAGCAUCA
B3: chr19:7961171:7961272:-|3pUTR|ENSG00000066044|msi1|FALSE|unique (ssRNA)
RNA: GGGAGUUCUACAGUCCGACGAUCGGCGGGAUUCCCGCUUCUGAAACUCCCCCUGGAGUCUCACUCCCACACAUGCCCAUAGCUAGCAUUCAACAGAGAACUCUGUCUUAAGCUUCAACUGUGAAAAUGAUGACGGGCUUGUAGCAACAGAGGAUUGAGCAUCA
B4: chr8:52110837:52113338:-|three_prime_utr|ENSG00000147488|control|control|control (ssRNA)
RNA: GGGAGUUCUACAGUCCGACGAUCCCCCGGAAUGCAAAGCUCUACUGGAAAGUAUCAAACAGGCAGUGAAGGGUAUCCAUGUGUAGGAUCACAGCGCUGCCGGGCAACAGAAGUUACCAACAGCAGUAAACUCCAGAUGGAUCUCAACAGAGGAUUGAGCAUCA
B5: ENSG00000107863:be:win_4051|CDS|ENSG00000107863|bound_else_gene|NA|bound_elsewhere_windowed (ssRNA)
RNA: GGGAGUUCUACAGUCCGACGAUCGUGCAGGAGGAAAGCACAGUAGACUCCCAGCCAGUGCCAAACAUAGAUCAUUUACUCACCAACAUUGGAAGGACAGGAGUCUCCCCAGGAGAUGUAUCAGAUUCAGCUACUAGUGACUCACAACAGAGGAUUGAGCAUCA
B6: ENSG00000107863:be:win_5501|CDS|ENSG00000107863|bound_else_gene|NA|bound_elsewhere_windowed (ssRNA)
RNA: GGGAGUUCUACAGUCCGACGAUCCUGUAAACCGGUUAAAACCAAAAUGCUCAGCCCAGGACCUUUCCAUCUCAGACUGGCUGGCCAGGGAACGCCUACGCACCAGUACCUCUGACCUUAGCAGAGGAGAAAUCGGAGAUCCCCCAACAGAGGAUUGAGCAUCA
B7: chr5:113594843:113594944:+|3pUTR|ENSG00000047188|msi1|FALSE|bound_elsewhere (ssRNA)
RNA: GGGAGUUCUACAGUCCGACGAUCCAACAUAAAAUCUUGAGAACCUUCUACUUUCUCUGGGAAAGCAUUAUAUAGUGGUGCAUUAGUUUAGAAAGUCAGCUAUGAUUUUGCCUAUAGUUCUAGUUAUUAGCUUUGGGGUUUUCUCAACAGAGGAUUGAGCAUCA
B8: chr7:123541454:123541562:-|3pUTR|ENSG00000128609|unk|FALSE|unique (ssRNA)
RNA: GGGAGUUCUACAGUCCGACGAUCUCCAUAGUGUCAUUUUAUUUUAGUCAUUAUUGAAUUAUACCAUUUACUCUGUUUUCUUAUAGUCUUAAUUUUAUUAUAUUUUGUUGUUACUGUAUUAUAUUUGAAAACCUUCAAAUUAGACAACAGAGGAUUGAGCAUCA
B9: chr5:113594843:113594944:+|3pUTR|ENSG00000047188|msi1|total|mutant (ssRNA)
RNA: GGGAGUUCUACAGUCCGACGAUCCAACAUAAAAUCUUGAGAACCUUCUACUUUCUCUGGGAAAGCAUUAUACCGUGGUGCAUCCGUUCCGAAAGUCAGCUAUGAUUUUGCCUACCGUUCCCGUUAUCCGCUUUGGGGUUUUCUCAACAGAGGAUUGAGCAUCA
B10: ENSG00000165219:stop:overlap|stop_codon|ENSG00000165219|stop_codon|NA|stop_codon (ssRNA)
RNA: GGGAGUUCUACAGUCCGACGAUCUACCUAUAGGUAAAGAGAAUUUCUCGUAUUGGAGCUUUCUCUUAAAUCUAAUAUUUCAUUAGCCUUUGUUAUUGCUGAGUGUUUUGGAACAUAUGUUUAAGUACUUGGGAAAGUCUUUCUCAACAGAGGAUUGAGCAUCA
B11: chr10:30313878:30313980:-|CDS|ENSG00000107951|unk|FALSE|unique (ssRNA)
RNA: GGGAGUUCUACAGUCCGACGAUCUGUUUUUAUAUUUAAGCCCUUCAUGUACUUACUCAUUUUUUCUUCUGUGUAAUAAUCUAUAGGGAAGGGAGCAAAACAAACCUGAUUCUUCUCCUCUGUACAUUCAGAAUCCAUUUGAAACAACAGAGGAUUGAGCAUCA
B12: chr10:16593140:16593241:-|3pUTR|ENSG00000148484|unk|FALSE|unique (ssRNA)
RNA: GGGAGUUCUACAGUCCGACGAUCUUAUUUUUCUUUUCACUCUCUUUCUAAUGCUUCCCACCUUACCUUUUAGAUUCUUUUGCUAGGUGGGAGAUUGUUAUAAGGUCUUUAAACCAUUUCCAUUUGUUUCUUUAACAUUACCAACAACAGAGGAUUGAGCAUCA
B13: chr2:216672374:216672548:-|3pUTR|ENSG00000115461|msi1|FALSE|unique (ssRNA)
RNA: GGGAGUUCUACAGUCCGACGAUCUUUUUCUUUUUUUUUUUGAAGACAGCAAUAACCACAGUACAUAUUACUGUAGUUCUCUAUAGUUUUACAUACAUUCAUACCAUAACUCUGUUCUCUCCUCUUUUUUGUUUUCAACUUUAACAACAGAGGAUUGAGCAUCA
B14: chr1:93361585:93361687:+|3pUTR|ENSG00000117505|unk|total|mutant (ssRNA)
RNA: GGGAGUUCUACAGUCCGACGAUCUUUAACUUGCCGUUACCGUUUACUUAUUGUUUUCCGAAUUACUUUUACAUUUUCCCAACCCGAUGGCCCCGAGUCCAACAUUACCUUUUGAGAUGACAUUAUUGUCUCCAUAAUUGAGUGCAACAGAGGAUUGAGCAUCA
B15: chr3:15254852:15254953:-|3pUTR|ENSG00000131370|msi1|FALSE|unique (ssRNA)
RNA: GGGAGUUCUACAGUCCGACGAUCAAACUGUUAAUUCUGUCACAGCCUGUAUAUUUUAGUCAUUUGUAAAUCUCUUCAUACAAUAGUGACUUCUUUUUUGACUGAUACAGUAUCUUAAUUACAAGGUUAUUUUGUACUUGUCUUCAACAGAGGAUUGAGCAUCA
B16: chr10:117282838:117282939:-|3pUTR|ENSG00000165650|unk|FALSE|bound_elsewhere (ssRNA)
RNA: GGGAGUUCUACAGUCCGACGAUCCCCCUUGUGUUAUUUUUCUUCCUCUUGGUUUUUGAAUUAGUGUUAAAUAGAAUACUGUCUAGAUUCUUAAAAUAUUUUCAUUUCCAUCAUGGUUAUAACAAAUUUGCUGCAUGCCCAAACCAACAGAGGAUUGAGCAUCA
B17: chr1:93361585:93361687:+|3pUTR|ENSG00000117505|unk|FALSE|unique (ssRNA)
RNA: B14 RNA with C33U, C34A, C39U, C40A, C57U, C58A, C83U, C84A, C92U, C93A
B18: chr2:216672374:216672548:-|3pUTR|ENSG00000115461|msi1|total|mutant (ssRNA)
RNA: B13 RNA with U73C, A74C, U83C, A84C
B19: ENSG00000079335:stop:overlap|stop_codon|ENSG00000079335|stop_codon|NA|stop_codon (ssRNA)
RNA: GGGAGUUCUACAGUCCGACGAUCUUGGUGGAAAUCUUUCAAAAACACAAAACAUGGAACGAUUUGGAGAGGUAAGUUUUCCCUAGGAGAUUCUAUCUUCUUAAAACUGAUGUUCUGCAUUUGUUUCUCAGUUGGACCUAUAUACAACAGAGGAUUGAGCAUCA
B20: chr9:34635388:34635489:-|3pUTR|ENSG00000147955|msi1|FALSE|unique (ssRNA)
RNA: GGGAGUUCUACAGUCCGACGAUCGGGAUAUCCAUGCUUAUGUAUCCAAACACAGAGACCCAUGGGAACAAAUGAGACACAUAUAGAUACUGAGACCUGUGUGUACAGUAGGACCAUGCACUCACACCCAUCUGGAGAGGGAGCCAACAGAGGAUUGAGCAUCA
B21: chr12:54350855:54350965:+|3pUTR|ENSG00000111481|msi1|FALSE|unique (ssRNA)
RNA: GGGAGUUCUACAGUCCGACGAUCUUGCCCUGACAUUUUUGUAAAUUCUGUGCCCUUUGCUGUAGCUACACUUCAGAUUAAAGUAGGAGAAAGAAUGUGCUGAGUGUUUUCCUCCCUUUGCCUCUACCUGGCCCUCAUCCCAACCAACAGAGGAUUGAGCAUCA
B22: chr9:86945015:86945116:-|3pUTR|ENSG00000180447|msi1|FALSE|unique (ssRNA)
RNA: GGGAGUUCUACAGUCCGACGAUCUUGGUUUUGGAUAAGUUUGAGCCCUUGACCUUAAUUUCAUUGCUACCACUCUGAUCUCUUAGCACAUUUCUUAGGAUUAAGGGUCCAAAAAUGCUGAUCUAAGGGGUUGCCAUGGUGUUGCAACAGAGGAUUGAGCAUCA

Where a chain is given by its changes, count along the chain named. Over roughly 5,800 sequences, “enrichment r” has its median near 0.54; the highest 2% begin near 16. The sample as a whole holds a higher share of the highest values than the screen did.

Chain of MSI1 full-length (Q61474 whole entry): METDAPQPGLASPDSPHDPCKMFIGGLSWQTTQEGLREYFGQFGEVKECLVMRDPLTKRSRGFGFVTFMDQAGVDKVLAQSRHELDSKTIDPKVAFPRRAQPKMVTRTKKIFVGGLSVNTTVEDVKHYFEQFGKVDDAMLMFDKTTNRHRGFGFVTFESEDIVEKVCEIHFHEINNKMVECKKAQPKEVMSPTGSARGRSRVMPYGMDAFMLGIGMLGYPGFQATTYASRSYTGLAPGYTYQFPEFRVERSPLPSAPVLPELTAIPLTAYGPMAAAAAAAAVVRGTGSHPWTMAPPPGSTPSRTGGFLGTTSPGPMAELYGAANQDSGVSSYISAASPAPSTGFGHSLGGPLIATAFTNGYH

This test addresses MSI1 full-length (mouse, UniProt Q61474 1-362). Put plainly: nsRBNS (natural sequence RNA bind-n-seq); RBNS binding buffer (assumed for nsRBNS): 25 mM Tris pH 7.5, 150 mM KCl, 3 mM MgCl2, 0.01% Triton X-100, 500 ug/ml BSA, 20 U/ml SUPERase-In, 4 C; UNK is unkempt and MSI1 is Musashi-1; names of the RNAs are library labels; protein concentration not given here; high values mean tight binding.
In the case of B1, the binding signal was 0.263 enrichment R.
The value for B2 was 0.263 enrichment R; that for B3 was 0.313 enrichment R.
In the case of B4, the binding signal turned out to be 0.319 enrichment R.
With B5, the binding signal came to 1.93 enrichment R.
As to B6, the binding signal worked out at 0.497 enrichment R.
Take B7: the binding signal was determined as 31.3 enrichment R.
In the case of B8 it was 42.9 enrichment R; in that of B9, 0.394 enrichment R.
As to B10, the binding signal stood at 1.03 enrichment R.
In the case of B11 it was 1.04 enrichment R; in that of B12, 10.5 enrichment R.
In the case of B13 it was 21.2 enrichment R; in that of B14, 1.55 enrichment R; in that of B15, 0.848 enrichment R.
Molecule B16 gave a binding signal of 3.9 enrichment R.
In the case of B17 it was 56.8 enrichment R.
The molecule B18 registered a binding signal of 7.36 enrichment R.
In the case of B19 it was 4.56 enrichment R.
On to B20, for which the binding signal turned out to be 0.728 enrichment R.
Take B21: the binding signal was 0.649 enrichment R.
Take B22: the binding signal worked out at 0.273 enrichment R.
